TRPV1 agonist = agonists of human vanilloid receptor 1 (TRPV1) | Q8NER1 | TRPV1-expressing cells, Fluo-8 calcium influx, agonist mode | activation, % at 8.33 µM | hit rate 0.19% among 320,000; in the data active = activation above about 80%; inconclusive = between about 30% and that limit
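Fluo-8 calcium influx in TRPV1-expressing cells, kinetic read (ex 480/em 520 nm). Compound added and read 3 min for agonist activity, followed by capsaicin at EC20 final and 2 min further read for enhancement.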
KCNH2 WT inh = inhibitors of human wildtype KCNH2 potassium channel. AID 720551. hit rate 0.37% among 340,000. U2OS, BacMam KCNH2, thallium flux FluxOr; stronger effect = lower value. activity change, % at 1.84 µM;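 active = maximum activity change below -70%; inconclusive = maximum activity change between -70% and -50%; inactive = maximum activity change above -50%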
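U2OS cells were transduced with wild-type KCNH2 virus (2.03 x 10^8 / mL) for 4 h at room temperature, then cultured overnight at 37 C. Thallium flux was read with FluxOr dye. Rate constants were normalized to DMSO controls.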
TRPV1 potentiator = human TRPV1 potentiation; Q8NER1; potentiation, % at 8.33 µM; AID 540277; TRPV1-expressing cells, Fluo-8 calcium influx, capsaicin EC20 potentiation; hit rate 0.02% among 320,000; in the data active = potentiation above about 80%; inconclusive = between about 30% and that limit
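Fluo-8 calcium influx in TRPV1-expressing cells, kinetic read (ex 480/em 520 nm). Compound added and read 3 min for agonist activity, followed by capsaicin at EC20 final and 2 min further read for enhancement.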
KCNH2 3.1 inh = inhibitors of human KCNH2 3.1 potassium channel isoform. U2OS KCNH2 3.1, thallium flux FluxOr; stronger effect = lower value. activity change, % (tested at about 1.8 µM). hit rate 0.95% among 340,000. AID 720553;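 active = maximum activity change below -70%; inconclusive = maximum activity change from -70% to -50%; inactive = maximum activity change above -50%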;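 note: thallium influx rate constant from kinetic fluorescence after stimulation buffer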
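Normalized rate constant (relative to positive and negative DMSO controls) derived from a 2 min kinetic fluorescence read after stimulation; U2OS cells expressing the 3.1 isoform via virus at 1.77 x 10^8 /mL.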
Each line names hits and unclear results; the compound was inactive in the other large screens. Only some compounds are listed: those with a hit (about 1.3% of all), similar ones and a draw of the others.

CC1CCN(CC(=O)Nc2ccccc2C(=O)NC2CC2)CC1	none
CCS(=O)(=O)C1=NN2C(=N)/C(=C\c3ccc(OS(=O)(=O)c4ccccc4)cc3)C(=O)N=C2S1	none
O=C(COc1coc(CN2CCN(c3ccccc3)CC2)cc1=O)NC1CCCCC1	none
COc1ccc(N2CC(C(=O)Nc3nnc(SCC(=O)NCC4CCCO4)s3)CC2=O)cc1 (stereo unspecified)	KCNH2 WT inh -128, KCNH2 3.1 inh -197 (no result: TRPV1 agonist, TRPV1 potentiator)
OCC1(CCc2ccccc2)CCN(Cc2ccc(OC(F)F)cc2)CC1	KCNH2 WT inh -183 (no result: KCNH2 3.1 inh)
O=C(NC1CCCCC1)N1CCC(n2c(=O)[nH]c3ccccc32)CC1	none
C#Cc1ccc(CN2CCN(CCCc3ccccc3)C(CCO)C2)cc1 (stereo unspecified)	KCNH2 3.1 inh -71.9
O=C1CCN(CCc2ccccc2)CCN1[C@H](CSc1ccc(Br)cc1)c1ccccc1	KCNH2 WT inh -170, KCNH2 3.1 inh -113
Cc1ccccc1C(=O)OCC(=O)NCC1COc2ccccc2O1 (stereo unspecified)	none
CCN(CC(=O)NCc1ccc(Cl)cc1)C(=O)CN1C(=O)NC(CC)(c2ccccc2)C1=O (stereo unspecified)	TRPV1 agonist inconclusive
O=S(=O)(c1ccccc1)N1CCNc2ccccc21	KCNH2 3.1 inh -122 (no result: TRPV1 agonist, TRPV1 potentiator)
c1ccc(-n2nnnc2Sc2n[nH]c(-c3ccncc3)n2)cc1	KCNH2 WT inh -200, KCNH2 3.1 inh -189
O=C(CNS(=O)(=O)c1ccccc1)N1CCc2ccccc2C1	none
CN(C)CCCN(C(=O)c1ccco1)c1nc(-c2ccc(Cl)cc2)cs1	KCNH2 3.1 inh -80
CCN(c1ccc(NC(=O)CSCc2c(C)noc2C)cc1)C(C)C	none
NS(=O)(=O)c1ccc(CCNC(=O)c2ccccc2-c2ccccc2)cc1	none
COc1ccc(CN(CCc2ccccc2)Cc2ccccc2)cc1OC	KCNH2 3.1 inh -82
Cc1ccc(C(=O)CSc2nnc(CNc3ccc(C)cc3C)n2Cc2ccco2)cc1	none
CCCCC(CC)C(=O)Nc1cc(C(=O)NCc2ccc(C)cc2)ccc1N1CCC2(CC1)CC(c1cccc(Br)c1)=NO2 (stereo unspecified)	none
CC(=O)N1c2ccc(S(=O)(=O)NCCC(=O)NCc3ccc(F)cc3)cc2CC1C (stereo unspecified)	none
CCc1c(C)nc2[nH]nc(-c3ccccc3C)n2c1=O	KCNH2 3.1 inh -192.7
Cc1ccccc1C(=O)NC1CCN(CC(=O)Nc2ccccc2)CC1	none
CC(C)CCc1noc(CN(CC2CCC2)CC2CCCO2)n1 (stereo unspecified)	KCNH2 3.1 inh -71.9
Cc1cccc(C(=O)NC2CC3CCCC(C2)N3S(=O)(=O)c2ccccc2)c1 (stereo unspecified)	KCNH2 WT inh inconclusive, KCNH2 3.1 inh -72
COc1ccc(CCC(C)N2CCC(CO)(Cc3ccccc3)CC2)cc1 (stereo unspecified)	none
CN1C(=O)/C(=C\c2ccc(N(C)C)cc2)OC1=S	TRPV1 agonist inconclusive, KCNH2 WT inh -101
Cc1cccc(Nc2nc(N)nc(CN3CCN(Cc4ccc5c(c4)OCO5)CC3)n2)c1	KCNH2 3.1 inh -110
Cc1onc(-c2ccccc2)c1C(=O)N1CCN(c2ncccc2C(F)(F)F)CC1	TRPV1 agonist inconclusive
COc1ccc(CN(C)C(C)C(=O)Nc2ccc([N+](=O)[O-])cc2Cl)cc1OC (stereo unspecified)	KCNH2 3.1 inh -85.3
Cc1ccc(SCCNC(=O)c2ccccc2F)cc1	TRPV1 agonist 80
CCOC(=O)C1(CCc2ccccc2)CCN(Cc2ccccn2)CC1	KCNH2 3.1 inh -74
COc1cccc(NC(=O)CN(C)C(=O)CCNC(=O)c2ccccc2OC)c1	none (no result: TRPV1 agonist, TRPV1 potentiator)
N#Cc1ccc2c(c1)C[C@]1(c3ccsc3)OC3=C(C(=O)OC4(CCCCC4)C3)C2O1	none (no result: KCNH2 WT inh, KCNH2 3.1 inh)
Cc1cc(C)c(S(=O)(=O)Nc2ncn[nH]2)cc1C	none
COc1ccc(CNC(=O)COc2ccc(S(=O)(=O)N3CCCCC3)cc2)cc1	KCNH2 WT inh -131
Cc1cc(NS(=O)(=O)c2cn(C)nc2C)no1	KCNH2 WT inh -135
O=C(CSc1ccc(-c2ccccn2)nn1)NCc1ccccc1	KCNH2 WT inh -115.4, TRPV1 potentiator inconclusive
Cc1ccccc1C(=O)NC1CCN(CC(=O)N2CCCCC2C)CC1 (stereo unspecified)	KCNH2 WT inh -81.1
Cc1ccc2nc(SCC(=O)N(C)C3CCS(=O)(=O)C3)[nH]c2c1 (stereo unspecified)	KCNH2 3.1 inh -198
